Rows were chosen to be rich in hits. Some 4.8% of all compounds tested hit in one or more screens of this group.
hcDAF12 agonist – H. contortus DAF-12 activation, primary screen. HEK293 hcDAF-12 lit1-tk-luc reporter, luminescence; 0% DMSO, 100% Δ7-dafachronic acid. activation, % at 6.8 µM. 370,000 tested, 1.4% active;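 active = activation above the mean of all tested compounds plus 3 SD, cut at about 5.5% in these data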;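 note: 100% = response to 3 µM Δ7-dafachronic acid high control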
DAX1 inh-1 – blocks DAX1 repression of SF-1 activated StAR promoter; inhibition, % at 6.8 µM; 370,000 tested, 1.1% active; HEK293T StAR-luciferase reporter, SF-1/DAX-1 repression relief;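 active = inhibition above the mean over all tested compounds plus 3 SD, cut at about 3.6% in these data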;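 note: 0% = DAX-1 cells with DMSO and 100% = cells lacking DAX-1 with DMSO; higher inhibition means more luminescence from relief of DAX-1 repression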
DAX1 inh-2 – inhibitors of human orphan nuclear receptor DAX1 (NR0B1). inhibition, % at 6.75 µM. HEK293 Gal4-DAX1 luciferase reporter, luminescence. 340,000 tested, 0.99% active. AID 504766;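 active = inhibition above the mean over all tested compounds plus 3 SD, cut at about 4.2% in these data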;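 note: 0% = DAX1-transfected cells with DMSO and 100% = empty-vector control cells with DMSO; inhibition shows as a rise in luminescence from relieved DAX1 repression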
hgDAF12 agonist – activates the H. glycines DAF-12 receptor ligand-binding domain. 370,000 tested, 1.8% active. AID 687014. HEK293 GAL4-hgDAF12 UAS-luciferase reporter, agonist luminescence; normalized to butyrate control. activation, % at 6.8 µM;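 active = activation above a cutoff set at the mean of all screened compounds plus 3 SD, cut at about 10% in these data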;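 note: 0% = DMSO wells and 100% = sodium butyrate wells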
SMARCA2 activ – activators of SMARCA2 function; 370,000 tested, 1% active; activation, % at 9.1 µM; MG213 cells, MMTV-luciferase reporter, dexamethasone, overnight; in the data active = activation above about 7.8%;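 note: 0% = vehicle wells and 100% = reference activator wells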
ssDAF12 agonist – activates DAF-12 receptor from parasite S. stercoralis | HEK293 ssDAF-12/GRIP1 lit1-tk-luc reporter, luminescence; % of 3 µM dafachronic acid response | activation, % at 6.8 µM | 370,000 tested, 1% active;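 active = activation above the mean over all tested compounds plus 3 SD, cut at about 0.9% in these data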;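 note: 0% = DMSO-only wells and 100% = 3 µM delta7-dafachronic acid wells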
LXR ag – LXR-beta agonism as hcDAF-12 counter-screen; shares compounds with hcDAF12 agonist; HEK293 Gal4-LXR tk-luc reporter, luminescence, 24 h; normalized: DMSO 0%, positive control 100%; activation, % at 6.8 µM; 3,400 tested, under 10 active; AID 743027;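 active = mean percent activation of the reporter above a cutoff set as the average over tested compounds plus their standard deviation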
Target sequence (P55055 whole entry, looked up, the tested form may be a part): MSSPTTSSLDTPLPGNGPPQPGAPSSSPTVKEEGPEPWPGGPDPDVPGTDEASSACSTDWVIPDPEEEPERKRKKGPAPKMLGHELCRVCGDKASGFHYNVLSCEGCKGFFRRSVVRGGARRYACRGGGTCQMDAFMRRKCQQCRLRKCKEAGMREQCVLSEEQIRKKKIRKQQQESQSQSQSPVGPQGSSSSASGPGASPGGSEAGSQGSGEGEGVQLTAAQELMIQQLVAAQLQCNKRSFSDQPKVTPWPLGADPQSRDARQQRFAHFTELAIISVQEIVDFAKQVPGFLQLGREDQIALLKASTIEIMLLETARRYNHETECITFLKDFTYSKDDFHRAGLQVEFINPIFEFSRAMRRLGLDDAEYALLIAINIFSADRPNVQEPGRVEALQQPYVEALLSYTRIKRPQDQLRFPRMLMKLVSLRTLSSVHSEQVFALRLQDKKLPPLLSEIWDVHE
hcDAF12 ag – confirmation of H. contortus DAF-12 agonists; shares compounds with hcDAF12 agonist; HEK293 hcDAF-12 lit1-tk-luc reporter, luminescence; % of Δ7-dafachronic acid response; activation, % at 6.8 µM; 3,400 tested, 61% active; AID 743032;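 active = mean activation across triplicate tests above the threshold derived from the earlier primary screen, cut at about 5.5% in these data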;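 note: 0% = DMSO only wells and 100% = 3 µM Δ7-dafachronic acid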
* hit, by the source's call.

Cc1ccc(/C=C2/Sc3ccc(C(=O)N4CCN(C)CC4)cc3NC2=O)cc1 was read as hcDAF12 agonist 1, DAX1 inh-1 2, DAX1 inh-2 0, hgDAF12 agonist 0, SMARCA2 activ 2 and ssDAF12 agonist -1.
For CCCCNc1nnc(SCC(=O)c2c[nH]c3ccccc23)s1 the results were hcDAF12 agonist 12*, DAX1 inh-1 1, DAX1 inh-2 1, hgDAF12 agonist -1, SMARCA2 activ -3, ssDAF12 agonist 0, LXR ag 0 and hcDAF12 ag 5.
CC(C)NC(=O)C1c2ccccc2Oc2ccccc21 was read as hcDAF12 agonist 1, DAX1 inh-1 0, DAX1 inh-2 1, hgDAF12 agonist 2, SMARCA2 activ -2 and ssDAF12 agonist -1.
`CC(C)(C)C1CCc2c(sc3c2C(=O)NC(c2ccco2)N3)C1` (stereo not given) gave hcDAF12 agonist 7.5*, DAX1 inh-1 -1, DAX1 inh-2 1, hgDAF12 agonist 0, SMARCA2 activ 4, ssDAF12 agonist 0, LXR ag 0 and hcDAF12 ag 4.
Screening CC1CC(C)CN(C(=O)CSCC(=O)Nc2nc(-c3cccs3)cs2)C1 (stereo not given) returned hcDAF12 agonist 8.2*, DAX1 inh-1 1, DAX1 inh-2 0, hgDAF12 agonist 7, SMARCA2 activ -2, ssDAF12 agonist 1, LXR ag 0 and hcDAF12 ag 5.
For CC(C)(C)CN1CCN(CC#Cc2ccccc2)CC1CCO (stereo not given) the results were hcDAF12 agonist 7.5*, DAX1 inh-1 0, DAX1 inh-2 2, hgDAF12 agonist 3, SMARCA2 activ -2, ssDAF12 agonist -1, LXR ag 0 and hcDAF12 ag 5.
N#C/C(=C\c1ccc(N2CCOCC2)o1)c1nc2ccccc2[nH]1 was read as hcDAF12 agonist 11*, DAX1 inh-1 3, DAX1 inh-2 3, hgDAF12 agonist -1, SMARCA2 activ 7, ssDAF12 agonist 0, LXR ag 2 and hcDAF12 ag 5.9*.
N#CC(C#N)=Cc1cc2ccccc2nc1N1CCCCC1 was read as hcDAF12 agonist 7.1*, DAX1 inh-1 0, DAX1 inh-2 0, hgDAF12 agonist 1, SMARCA2 activ 0, ssDAF12 agonist 0, LXR ag 0 and hcDAF12 ag 1.
For COC(=O)c1sc(S(=O)(=O)Oc2ccccc2NC(C)=O)c(C(=O)OC)c1C the results were hcDAF12 agonist 0, DAX1 inh-1 0, DAX1 inh-2 1, hgDAF12 agonist 1, SMARCA2 activ -1 and ssDAF12 agonist 0.
For Nc1sc(-c2ccccc2)n[n+]1Cc1cccc2cccnc12 the results were hcDAF12 agonist 2, DAX1 inh-1 1, DAX1 inh-2 3, hgDAF12 agonist 2, SMARCA2 activ 0 and ssDAF12 agonist 0.
Screening C[C@]12CC[C@@H]3c4cc(O)c(O)cc4CC[C@H]3[C@@H]1CC[C@@H]2O returned hcDAF12 agonist -3, DAX1 inh-1 -3, DAX1 inh-2 0, hgDAF12 agonist -1, SMARCA2 activ -3 and ssDAF12 agonist -1.
CCN(CCO)C(=O)CC1C(=O)NCCN1Cc1c(F)cccc1Cl (stereo not given) was read as hcDAF12 agonist 11*, DAX1 inh-1 0, DAX1 inh-2 2, hgDAF12 agonist -4, SMARCA2 activ 2, ssDAF12 agonist 0, LXR ag 0 and hcDAF12 ag 1.
`COCCNC(=O)c1cc2c(-c3ccc(Cl)cc3)nn(C)c2s1` gave hcDAF12 agonist 6.8*, DAX1 inh-1 -1, DAX1 inh-2 0, hgDAF12 agonist 3, SMARCA2 activ 3, ssDAF12 agonist -1, LXR ag 0 and hcDAF12 ag 3.
For COC(=O)N/N=C\c1cccc(OC(=O)c2cccs2)c1 the results were hcDAF12 agonist -2, DAX1 inh-1 0, hgDAF12 agonist 0, SMARCA2 activ 6 and ssDAF12 agonist -1.
`COc1ccc2c(/C=N/Nc3ccc(C(=O)O)cc3)c[nH]c2c1` gave hcDAF12 agonist 10*, DAX1 inh-1 2, DAX1 inh-2 -1, hgDAF12 agonist 7, SMARCA2 activ 7, ssDAF12 agonist 0.9*, LXR ag 1 and hcDAF12 ag 10*.
Screening COc1ccccc1N1C(=O)c2ccc(C(=O)Nc3cccc(C(C)=O)c3)cc2C1=O returned hcDAF12 agonist 1, DAX1 inh-1 0, DAX1 inh-2 0, hgDAF12 agonist 1, SMARCA2 activ 2 and ssDAF12 agonist -1.
`CC(C)NC(=O)c1ccc(NC(=O)CC2SC(N3CCCC3)=NC2=O)cc1` (stereo not given) gave hcDAF12 agonist 0, DAX1 inh-1 -1, DAX1 inh-2 0, hgDAF12 agonist 2, SMARCA2 activ -2 and ssDAF12 agonist -2.
NC(=O)C1CCCN(C(=S)Nc2cccc3ccccc23)C1 (stereo not given) was read as hcDAF12 agonist 7.7*, DAX1 inh-1 1, DAX1 inh-2 1, hgDAF12 agonist 2, SMARCA2 activ -2, ssDAF12 agonist 0, LXR ag 0 and hcDAF12 ag 0.
For CN(C)c1ccc(C(=O)OCC(=O)c2cccs2)cc1 the results were hcDAF12 agonist 8.4*, DAX1 inh-1 4.2*, DAX1 inh-2 1, hgDAF12 agonist 20*, SMARCA2 activ 5, ssDAF12 agonist 1.1*, LXR ag 1 and hcDAF12 ag 4.
For Cc1ccc(C(=O)Oc2oc(-c3ccccc3)nc2C=Nc2ccc(N(C)C)cc2)cc1 the results were hcDAF12 agonist 8.1*, DAX1 inh-1 2, DAX1 inh-2 2, hgDAF12 agonist 12*, SMARCA2 activ 1, ssDAF12 agonist 1.8*, LXR ag 0 and hcDAF12 ag 1.
`CCOC(=O)c1[nH]c2ccccc2c1NC(=S)Nc1ccccc1C` gave hcDAF12 agonist 10*, DAX1 inh-1 3, DAX1 inh-2 2, hgDAF12 agonist 6, SMARCA2 activ 5, ssDAF12 agonist 1.1*, LXR ag 0 and hcDAF12 ag 6.6*.
`CN(C)NC(=S)Nc1ccc(S(=O)(=O)N2CCCCC2)cc1` gave hcDAF12 agonist 0, DAX1 inh-1 0, DAX1 inh-2 0, hgDAF12 agonist -1, SMARCA2 activ 1 and ssDAF12 agonist -1.
Screening COc1cccc(-c2nnc(SCC(=O)N3CCOCC3)o2)c1 returned hcDAF12 agonist 1, DAX1 inh-1 1, DAX1 inh-2 0, hgDAF12 agonist 6, SMARCA2 activ 2 and ssDAF12 agonist 0.
Cc1cc(C)c(S(=O)(=O)N2CCOC2CNC(=O)C(=O)NCc2ccco2)c(C)c1 (stereo not given) was read as hcDAF12 agonist 0, DAX1 inh-1 0, DAX1 inh-2 -1, hgDAF12 agonist 2, SMARCA2 activ -3 and ssDAF12 agonist -2.
